# Data from PubChem BioAssay (NCATS).
# Values without a mark were called inactive. Records with an inconclusive call do not appear. Entries that show only a call come without a potency. Activity calls are given as the source filed them. Unless noted, calls come from the whole dose curve; as a rule, active = well fitted curve in the direction sought with a large enough effect; inconclusive = small, poorly fitted or top-dose-only effect, or another doubt; inactive = no such curve, though single readings can be large; an effect the other way counts as inactive or inconclusive.
# Assays:
# [1] = molecular target: Mitogen-activated protein kinase 10 (Mus musculus) (UniProt Q61831); test: JNK3 AlphaScreen Assay (AID 530; active = well fitted curve in either direction with a large enough effect, not every such curve was filed as active;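 note: kinase came from lysate of stimulated human HepG2 cells; signal reports phosphorylation of biotinylated GST-cJun 1-79 at Ser73 with 10 µM ATP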); settings: JNK3 lysate, c-Jun phosphorylation; series mostly up to 57.1 µM
# Method in brief: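 qHTS titrations with 15 min compound pre-incubation before adding ATP (10 uM final). Read-out: AlphaScreen of Ser73-phosphorylated biotin-GST-cJun using HepG2 lysate JNK3 activated by IL-1β and TNFα.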
# [2] = molecular target: Guanine nucleotide-binding protein G(i) subunit alpha-1 (Homo sapiens) (UniProt P63096); test: qHTS Assay for Inhibitors of RGS12 GoLoco Motif Activity (Green Fluorophore) (AID 879); settings: Galphai1/FITC-RGS12 GoLoco peptide, fluorescence polarization; series mostly up to 57.1 µM;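 note: negative values mean loss of peptide binding seen as reduced polarization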
# Guanine nucleotide-binding protein G(i) subunit alpha-1 (Homo sapiens), sequence (P63096 whole entry, looked up): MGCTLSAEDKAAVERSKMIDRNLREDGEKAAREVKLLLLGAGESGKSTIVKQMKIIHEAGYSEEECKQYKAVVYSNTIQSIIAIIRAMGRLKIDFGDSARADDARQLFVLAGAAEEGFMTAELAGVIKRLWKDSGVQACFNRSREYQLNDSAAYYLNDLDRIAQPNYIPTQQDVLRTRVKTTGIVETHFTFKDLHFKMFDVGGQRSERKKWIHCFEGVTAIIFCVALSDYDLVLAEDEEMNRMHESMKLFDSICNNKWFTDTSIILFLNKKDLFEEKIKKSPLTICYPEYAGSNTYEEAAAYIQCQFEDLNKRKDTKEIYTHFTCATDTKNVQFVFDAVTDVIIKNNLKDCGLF
# Method in brief: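 A drop in FITC polarization marked displacement of the FITC-tagged RGS12 GoLoco peptide (10 nM) from Gαi1 (50 nM). Compounds were incubated 10 min at room temperature in Tris pH 7.5 buffer containing 150 mM NaCl, 0.1 mM GDP and 0.05% NP40; unlabeled peptide titration served as control.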
# [3] = Counterscreen for APE1 Inhibitors: Fluorescent Dye Displacement Validation Assay (AID 1707); settings: fluorescent dye displacement from DNA; series mostly up to 57.1 µM
# Method in brief: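 Signal: ThO fluorescence (ex 480 nm/em 540 nm) on binding 50 nM dsDNA; displacement by test compound reduces it. Conditions: 250 nM dye, 50 mM Tris-HCl pH7.5, 2 mM MgCl2, 50mM NaCl, 0.01% Tween-20.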
# [4] = qHTS for differential inhibitors of proliferation of Plasmodium falciparum line 7G8 (AID 1815); settings: Plasmodium falciparum 7G8 proliferation inhibition; series mostly up to 28.7 µM;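 note: potency is the fitted concentration of half-maximal effect; parasite growth measured after three days of incubation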
# [5] = qHTS for differential inhibitors of proliferation of Plasmodium falciparum line D10 (AID 1877); settings: series mostly up to 28.7 µM;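 note: parasites grown with compound for 72 h before DNA staining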
# [6] = qHTS for differential inhibitors of proliferation of Plasmodium falciparum line W2 (AID 1883); settings: Potency: Plasmodium falciparum W2 proliferation inhibition; series mostly up to 28.7 µM;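 note: potency is the fitted concentration of half-maximal effect; parasites grown with compound for 72 h before lysis and staining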
# [7] = qHTS Assay for Modulators of Human Peripheral Myelin Protein 22 (PMP22) Expression/Activity (AID 1967; active = well fitted curve in the direction sought with a large enough effect in the signal ratio; the % refers to the signal ratio); settings: Cell-based PMP22 reporter, dual-color luciferase ratio, 0% = compound-free control cells, mouse Pmp22 promoter in mouse Schwann cells; series mostly up to 115 µM
# Method in brief: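 Engineered MSC80 cells, Pmp22-promoter green and EF-alpha red luciferase reporters; 24h compound treatment at 37 °C. Concentration-response fits on green, red and ratio signals, each overlap-corrected, with %Activity normalized to untreated wells.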
# [8] = molecular target: RecQ-like DNA helicase BLM (Homo sapiens) (UniProt P54132); test: qHTS Validation Assay for Inhibitors of Bloom's syndrome helicase (BLM) (AID 2364); settings: BLM helicase DNA unwinding, fluorescence, in vitro; series mostly up to 57.1 µM; note: potency is the fitted concentration of half-maximal effect
# RecQ-like DNA helicase BLM (Homo sapiens), sequence (P54132 whole entry, looked up): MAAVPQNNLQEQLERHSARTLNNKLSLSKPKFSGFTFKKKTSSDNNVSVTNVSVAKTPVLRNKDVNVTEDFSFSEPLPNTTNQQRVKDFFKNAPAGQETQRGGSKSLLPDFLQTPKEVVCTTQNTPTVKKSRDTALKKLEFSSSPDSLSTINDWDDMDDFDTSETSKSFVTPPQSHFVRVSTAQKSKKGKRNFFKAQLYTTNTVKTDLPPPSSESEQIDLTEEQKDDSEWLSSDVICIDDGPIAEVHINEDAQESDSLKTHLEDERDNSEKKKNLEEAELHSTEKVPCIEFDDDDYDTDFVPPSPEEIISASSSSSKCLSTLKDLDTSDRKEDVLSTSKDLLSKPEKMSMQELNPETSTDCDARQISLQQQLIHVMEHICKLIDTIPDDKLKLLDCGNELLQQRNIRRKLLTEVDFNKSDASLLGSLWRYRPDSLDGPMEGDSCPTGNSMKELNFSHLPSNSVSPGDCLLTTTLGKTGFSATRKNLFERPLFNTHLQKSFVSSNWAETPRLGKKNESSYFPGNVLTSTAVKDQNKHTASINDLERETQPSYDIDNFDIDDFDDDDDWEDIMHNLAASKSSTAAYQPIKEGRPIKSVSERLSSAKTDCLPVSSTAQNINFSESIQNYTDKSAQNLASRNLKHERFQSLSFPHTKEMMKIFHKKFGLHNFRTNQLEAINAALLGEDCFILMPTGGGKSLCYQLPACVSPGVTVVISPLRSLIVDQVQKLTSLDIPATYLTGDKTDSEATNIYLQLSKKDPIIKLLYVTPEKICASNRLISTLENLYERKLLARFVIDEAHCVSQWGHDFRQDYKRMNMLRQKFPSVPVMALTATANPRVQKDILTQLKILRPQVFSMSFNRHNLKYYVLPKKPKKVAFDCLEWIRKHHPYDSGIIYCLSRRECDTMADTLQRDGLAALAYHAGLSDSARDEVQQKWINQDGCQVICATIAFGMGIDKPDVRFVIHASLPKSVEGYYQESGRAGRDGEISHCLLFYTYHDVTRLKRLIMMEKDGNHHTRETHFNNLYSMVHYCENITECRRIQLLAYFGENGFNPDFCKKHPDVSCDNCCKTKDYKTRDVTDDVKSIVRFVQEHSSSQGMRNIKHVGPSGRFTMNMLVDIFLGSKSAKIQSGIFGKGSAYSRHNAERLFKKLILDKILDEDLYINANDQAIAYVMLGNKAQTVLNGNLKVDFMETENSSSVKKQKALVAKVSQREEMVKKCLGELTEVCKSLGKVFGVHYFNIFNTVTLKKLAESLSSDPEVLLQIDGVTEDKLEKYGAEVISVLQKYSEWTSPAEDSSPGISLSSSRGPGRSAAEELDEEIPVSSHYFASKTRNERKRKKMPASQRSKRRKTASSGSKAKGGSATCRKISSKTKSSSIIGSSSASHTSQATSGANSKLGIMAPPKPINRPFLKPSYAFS
# Method in brief: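 Forked 20-bp duplex substrate (200 nM, TAMRA/BHQ-2) plus 2 mM ATP added after 15 min compound preincubation with 50 nM enzyme, pH 8.0, poly(dI-dC) 2.5 ug/ml. Strand separation followed by fluorescence (525/598 nm) over 2 h, normalized to enzyme-free and DMSO controls.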
# [9] = Validation screen for small molecules that induce DNA re-replication in MCF 10A normal breast cells (AID 463097); settings: MCF 10A cells, DNA re-replication phenotype imaging; series mostly up to 46.1 µM; note: potency is the fitted concentration of half-maximal effect; nearly all actives have a fitted effect of over 60% in size
# Method in brief: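 Following 48 hr compound incubation (37 C, 5% CO2), MCF 10A cells receive Hoechst for 40 min at 37 C. Nuclei are then scanned (excitation 405 nm, emission 500-530 nm) for total fluorescence intensity.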
# [10] = molecular target: M-phase phosphoprotein 8 (Homo sapiens) (UniProt Q99549); test: qHTS Validation Assay for Inhibitors for MPP8 Chromodomain Interactions with Methylated Histone Tails (AID 488949); settings: AlphaScreen MPP8 binding to H3K9me3 peptide; series mostly up to 114 µM; note: potency is the fitted concentration of half-maximal effect; nearly all actives have a fitted effect of over 55% in size
# M-phase phosphoprotein 8 (Homo sapiens), sequence (Q99549 whole entry, looked up): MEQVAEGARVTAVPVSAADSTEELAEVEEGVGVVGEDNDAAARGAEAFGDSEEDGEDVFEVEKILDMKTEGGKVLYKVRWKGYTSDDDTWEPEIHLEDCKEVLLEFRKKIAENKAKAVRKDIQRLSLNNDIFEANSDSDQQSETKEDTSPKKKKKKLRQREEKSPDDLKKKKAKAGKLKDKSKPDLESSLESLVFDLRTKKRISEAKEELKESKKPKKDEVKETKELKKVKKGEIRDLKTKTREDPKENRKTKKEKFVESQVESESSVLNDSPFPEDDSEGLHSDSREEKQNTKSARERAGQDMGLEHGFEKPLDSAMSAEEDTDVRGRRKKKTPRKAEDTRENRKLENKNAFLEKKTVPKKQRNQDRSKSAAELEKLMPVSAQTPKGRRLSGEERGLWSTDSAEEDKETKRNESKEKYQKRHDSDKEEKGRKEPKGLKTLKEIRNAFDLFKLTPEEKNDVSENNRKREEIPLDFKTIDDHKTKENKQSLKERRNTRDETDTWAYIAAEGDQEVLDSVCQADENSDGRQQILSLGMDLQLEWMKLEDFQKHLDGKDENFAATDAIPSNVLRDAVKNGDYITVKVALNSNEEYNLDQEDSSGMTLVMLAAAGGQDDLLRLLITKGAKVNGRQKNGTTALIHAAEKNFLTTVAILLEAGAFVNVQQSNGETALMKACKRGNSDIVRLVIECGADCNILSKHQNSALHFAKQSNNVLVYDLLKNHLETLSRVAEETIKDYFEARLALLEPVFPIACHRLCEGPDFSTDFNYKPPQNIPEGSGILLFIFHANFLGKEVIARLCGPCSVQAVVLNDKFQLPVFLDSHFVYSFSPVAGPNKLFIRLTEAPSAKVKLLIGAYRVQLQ
# Method in brief: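 Chemiluminescent proximity assay: histidine-tag capture via nickel acceptor beads, biotin peptide via streptavidin donor beads. Protein and peptide each at 50 nM, pH 7.4, with 30 min incubations at room temperature for complex formation, compound exposure and bead binding.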
# [11] = molecular target: Transient receptor potential cation channel subfamily V member 1 (Homo sapiens) (UniProt Q8NER1); test: HTS Assay for Compounds that Act as Enhancers of the Vanilloid Receptor 1 (AID 488979); settings: TRPV1-expressing cells, enhancer of channel activity, stimulated with capsaicin at EC20; series mostly up to 41.7 µM
# Transient receptor potential cation channel subfamily V member 1 (Homo sapiens), sequence (Q8NER1 whole entry, looked up): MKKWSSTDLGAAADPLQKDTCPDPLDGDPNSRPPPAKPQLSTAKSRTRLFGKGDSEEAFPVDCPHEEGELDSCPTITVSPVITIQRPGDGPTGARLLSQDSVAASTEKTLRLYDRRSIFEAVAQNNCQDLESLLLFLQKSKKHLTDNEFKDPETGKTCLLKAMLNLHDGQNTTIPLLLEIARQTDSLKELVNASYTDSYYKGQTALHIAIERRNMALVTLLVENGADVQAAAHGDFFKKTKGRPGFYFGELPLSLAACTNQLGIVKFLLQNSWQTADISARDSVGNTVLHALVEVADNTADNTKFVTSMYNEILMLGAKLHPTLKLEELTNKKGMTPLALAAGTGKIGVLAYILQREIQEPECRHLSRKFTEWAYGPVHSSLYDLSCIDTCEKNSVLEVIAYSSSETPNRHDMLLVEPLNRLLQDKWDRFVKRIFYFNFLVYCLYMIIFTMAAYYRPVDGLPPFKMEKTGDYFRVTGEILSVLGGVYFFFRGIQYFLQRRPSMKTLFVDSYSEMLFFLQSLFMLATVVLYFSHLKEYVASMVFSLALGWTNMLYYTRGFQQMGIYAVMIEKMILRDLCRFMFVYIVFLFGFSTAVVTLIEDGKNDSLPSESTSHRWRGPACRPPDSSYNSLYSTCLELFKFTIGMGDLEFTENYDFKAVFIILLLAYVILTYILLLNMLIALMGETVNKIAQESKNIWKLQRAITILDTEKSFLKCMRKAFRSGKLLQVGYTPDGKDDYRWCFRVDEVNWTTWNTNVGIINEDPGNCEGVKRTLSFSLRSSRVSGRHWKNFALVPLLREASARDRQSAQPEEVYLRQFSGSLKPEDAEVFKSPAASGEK
# Method in brief: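 Calcium influx kinetics via Fluo-8 (480/520 nm) in TRPV1-expressing cells, 2000/well cultured overnight at 35.5C. Compound-alone read 3 min (agonist phase), followed by EC20 capsaicin challenge for 2 min (enhancer phase).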
# [12] = molecular target: Thyrotropin receptor (Homo sapiens) (UniProt P16473); test: qHTS Assay for Antagonists of the Thyroid Stimulating Hormone Receptor (AID 488980); settings: TSHR-expressing cells, cAMP antagonist read-out; series mostly up to 57.5 µM
# Thyrotropin receptor (Homo sapiens), sequence (P16473 whole entry, looked up): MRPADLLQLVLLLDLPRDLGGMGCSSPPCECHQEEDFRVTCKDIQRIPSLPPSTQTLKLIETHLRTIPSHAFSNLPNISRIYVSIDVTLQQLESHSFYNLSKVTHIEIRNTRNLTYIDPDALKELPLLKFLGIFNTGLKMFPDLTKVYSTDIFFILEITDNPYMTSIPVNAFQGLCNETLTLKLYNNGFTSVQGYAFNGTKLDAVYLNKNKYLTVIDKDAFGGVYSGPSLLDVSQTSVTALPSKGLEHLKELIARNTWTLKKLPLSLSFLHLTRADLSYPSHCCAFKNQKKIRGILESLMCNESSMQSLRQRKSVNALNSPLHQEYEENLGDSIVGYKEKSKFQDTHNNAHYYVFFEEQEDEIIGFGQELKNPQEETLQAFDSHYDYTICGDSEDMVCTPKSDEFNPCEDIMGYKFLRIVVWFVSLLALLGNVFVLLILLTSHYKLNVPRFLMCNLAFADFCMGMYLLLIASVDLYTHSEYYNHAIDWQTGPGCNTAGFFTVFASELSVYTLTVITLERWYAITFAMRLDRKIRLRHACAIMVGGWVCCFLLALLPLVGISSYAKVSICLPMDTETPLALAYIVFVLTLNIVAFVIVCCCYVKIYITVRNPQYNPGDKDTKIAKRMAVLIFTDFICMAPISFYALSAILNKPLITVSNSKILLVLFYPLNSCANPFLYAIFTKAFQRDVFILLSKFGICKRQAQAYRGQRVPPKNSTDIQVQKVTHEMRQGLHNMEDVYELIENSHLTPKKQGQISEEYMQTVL
# Method in brief: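 Inhibition of TSH-stimulated cAMP accumulation was quantified by homogeneous time-resolved FRET in TSHR-transfected HEK293 cells. Agonist: TSH, 4 nM final (EC80).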
# [13] = molecular target: Thyrotropin-releasing hormone receptor (Homo sapiens) (UniProt P34981); test: qHTS for Small Molecule Agonists and Allosteric Enhancers of Human TRH Receptor: Validation Screen for Agonists (AID 493127;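 active = calcium activation more than 3 SD above the typical response in the agonist read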;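 note: intracellular calcium rise by fluo-8 fluorescence before TRH EC20 addition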); settings: TRH receptor agonist cell assay; at 2 µM; stronger effect = higher value
# Thyrotropin-releasing hormone receptor (Homo sapiens), sequence (P34981 whole entry, looked up): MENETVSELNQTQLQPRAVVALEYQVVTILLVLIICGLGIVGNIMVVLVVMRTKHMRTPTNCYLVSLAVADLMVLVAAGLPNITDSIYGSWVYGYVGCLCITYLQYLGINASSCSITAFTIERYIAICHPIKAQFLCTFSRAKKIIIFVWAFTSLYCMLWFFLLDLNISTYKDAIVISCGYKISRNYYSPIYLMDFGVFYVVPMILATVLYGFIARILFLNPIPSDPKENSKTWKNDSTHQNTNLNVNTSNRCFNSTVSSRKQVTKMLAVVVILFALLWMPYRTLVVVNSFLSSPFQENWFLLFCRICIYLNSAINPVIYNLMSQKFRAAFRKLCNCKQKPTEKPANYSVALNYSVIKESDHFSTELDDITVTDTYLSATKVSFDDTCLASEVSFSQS
# Method in brief: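 Compound-evoked intracellular calcium release in fluo-8-loaded TRHR cells, read kinetically on FDSS (Ex 480/Em 530, 1 s/cycle) after 23 nL pintool transfer. Agonist phase preceded 10 nM TRH EC20 addition.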
# [14] = molecular target: Galactokinase (Homo sapiens) (UniProt P51570); test: qHTS Validation Assay for Inhibitors of Human Galactokinase (GALK) (AID 493189); settings: purified human GALK enzyme activity, qHTS 7-point titration; series mostly up to 57.5 µM
# Galactokinase (Homo sapiens), sequence (P51570 whole entry, looked up): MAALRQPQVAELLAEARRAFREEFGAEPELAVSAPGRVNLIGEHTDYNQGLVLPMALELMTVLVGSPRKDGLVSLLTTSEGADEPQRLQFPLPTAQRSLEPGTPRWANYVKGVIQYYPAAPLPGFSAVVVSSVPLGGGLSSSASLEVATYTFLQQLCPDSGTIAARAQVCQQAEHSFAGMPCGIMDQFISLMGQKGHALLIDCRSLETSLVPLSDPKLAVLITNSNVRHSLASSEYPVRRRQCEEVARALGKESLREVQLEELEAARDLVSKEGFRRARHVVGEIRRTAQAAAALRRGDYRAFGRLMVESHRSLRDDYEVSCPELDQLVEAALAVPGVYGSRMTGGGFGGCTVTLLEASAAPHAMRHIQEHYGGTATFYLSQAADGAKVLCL
# Method in brief: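 Enzyme activity is inferred from ATP consumption: human GALK phosphorylates galactose (100 uM) using 35 uM ATP for 1 h at room temperature, and luciferase-based Kinase-Glo Plus reports unconsumed ATP.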
# [15] = Validation screen for small molecules that induce DNA re-replication in SW480 colon adenocarcinoma cells (AID 504364); settings: DNA re-replication phenotype (high-content imaging); series mostly up to 46.1 µM
# Method in brief: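 Image-based DNA content read-out: Hoechst stain 40 min, total nuclear fluorescence intensity (ex 405 nm, em 500-530 nm) after 48 h compound exposure of 250 SW480 cells/well at 37 C, 5% CO2, versus DMSO vehicle.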
# [16] = molecular target: Rap guanine nucleotide exchange factor 4 (Homo sapiens) (UniProt Q8WZA2); test: Confirmatory qHTS for antagonist of cAMP-regulated guanine nucleotide exchange factor 4 (EPAC2) (AID 1645885); settings: EPAC2 Rap1B-BODIPY-GDP exchange fluorescence, biochemical; series mostly up to 114 µM; note: potency is the fitted concentration of half-maximal effect; nearly all actives have a fitted effect of over 25% in size
# [17] = Confirmatory qHTS for small molecule stabilizers of the endoplasmic reticulum resident proteome: Secreted ER Calcium Modulated Protein (SERCaMP) assay (AID 1508628); settings: SERCaMP secreted luciferase ER calcium/proteostasis reporter; series mostly up to 76.3 µM; note: nearly all actives have a fitted effect of over 40% in size
# Method in brief: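 Reporter secretion upon ER calcium depletion (100 nM thapsigargin, 4 h, 37C) is measured as medium luminescence with coelenterazine, after 16 h compound pretreatment of SH-SY5Y-GLuc-SERCaMP cells; primary at three concentrations up to 38.3 uM, follow-up at 11 (up to 76.6 uM).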
# [18] = NCATS anti-infectives library activity on HEK293 viability as a counter-qHTS vs the C. elegans viability qHTS (AID 1745854); settings: HEK293 viability counter-screen; series mostly up to 41.8 µM
# Method in brief: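 Cytotoxicity counter-screen to a worm viability qHTS: CellTiter-Glo luminescence read 10 min after reagent addition. Compounds (final up to 41.7 uM, a 1:5 dilution series) incubated 24 hr at 37C with 1,500 HEK293 cells per well; digitonin control.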
# [19] = NCATS anti-infectives library activity on the primary C. elegans qHTS viability assay (AID 1745855; calls by dose curve); settings: C. elegans worm area imaging, day 7; series mostly up to 41.8 µM
# Method in brief: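 GFP read-out by 488 nm laser cytometry at day 0, 3 and 7, gated on object perimeter, area and peak intensity, scored viability of PE254-GFP-FLuc worms exposed to compound in S medium with bacterial capsules at 21 °C.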
# DIV17 = test: qHTS profiling for inhibitors of Plasmodium falciparum proliferation (AID 504749); note: potency is the fitted concentration of half-maximal effect; nearly all actives have a fitted effect of over 60% in size; settings: P. falciparum in erythrocytes, SYBR Green DNA, 72 h; series mostly up to 28.7 µM
# Method in brief: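 SYBR Green fluorescence of parasite DNA, read after lysis and overnight dark incubation, measured growth over 72 h in erythrocyte culture at 0.3% parasitemia and 2.5% hematocrit. Data normalised to DMSO and 0.29 uM artemisinin, with plate-drift correction.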
structure (smiles),measurement,setting,value
CC(C)=CCC/C(C)=C/CC/C(C)=C/CSc1ccccc1C(=O)O,Potency,[1],inactive
same,outcome,[2],inactive
same,Potency,[3],inactive
same,Potency,[4],11.2 µM (active)
same,Potency,[5],inactive
same,Potency,[6],11.2 µM (active)
same,outcome,[7],inactive
same,Potency,[8],31.6 µM (active)
same,Potency,[9],11.2 µM (active)
same,Potency,[10],56.2 µM (active)
same,outcome,[11],inactive
same,outcome,[12],inactive
same,activation,[13],1.12%
same,outcome,[14],inactive
same,outcome,[15],inactive
CCC(=O)O[C@H]1CC[C@H]2[C@@H]3CCc4cc(O)ccc4[C@H]3CC[C@]12C,Potency,[16],27.8 µM (active)
CS(=O)(=O)CCNCc1nc(-c2ccc3ncnc(Nc4ccc(OCc5cccc(F)c5)c(Cl)c4)c3c2)cs1,Potency,[17],inactive
Cc1nc2c(O)cccc2c(=O)[nH]1,outcome,[18],inactive
same,Potency,[19],inactive
CN1CCN(CCC=C2c3ccccc3Sc3ccc(S(=O)(=O)N(C)C)cc32)CC1,Potency,DIV17,9.53 µM (active)
